ELG1 repair inh = inhibitors of ELG1-dependent DNA repair in HEK293T cells. HEK293T ELG1-luciferase reporter, luminescence, 16 h; DNA damage induced by 5-fluorouridine. Potency, µM (titrated, usually from 46.1 µM), usual class: inhibitors. 330,000 compounds, 2.3% hits; note: nearly all actives have a fitted effect of over 55% in size
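Quantitative HTS, concentration-response format. 2,000 cells/well co-treated with 5-fluorouridine and compound, 16 hr in 5% CO2 at 37 °C; ONE-Glo luminescence read after 30 min.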
HT1080 IDH1KD tx = toxicity to HT-1080 IDH1 knockdown cells (counter line) | Potency, µM (doses to about 46.1 µM), most hits filed as cytotoxic | 360,000 compounds, 2% hits | HT-1080 IDH1 knockdown viability, ATP luminescence, 48 h | AID 686971
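Cytotoxicity counter-line: IDH1KD HT-1080, 48 h, CellTiter-Glo. Curves classed by r2, magnitude and activity.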
HT1080NT lethal = kills 2HG-producing HT-1080-NT fibrosarcoma cells. HT-1080-NT fibrosarcoma viability, CellTiter-Glo ATP luminescence, 48 h. Potency, µM (doses to about 46.1 µM), usual class: cytotoxic. 360,000 compounds, 1.6% hits. AID 686970;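 note: NT is the 2HG producing partner of a matched IDH1 knockdown line; nearly all actives have a fitted effect of over 55% in size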
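HT-1080-NT; 750 cells/well; 5% FBS RPMI; 48 h compound, 37 degrees C; CellTiter-Glo luminescence; curve fitting and curve-class assignment.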
TDP1 cell CPT = growth inhibition of DT40 Tdp1-/-;hTDP1 cells with camptothecin (screen for TDP1 inhibitors). AID 686979. Potency, µM (series often up to 46.2 µM), usual class: inhibitors. 420,000 compounds, 12% hits. chicken DT40 Tdp1-/-;hTDP1 cells + 20 nM CPT, ATP luminescence, 48 h; note: nearly all actives have a fitted effect of over 55% in size
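Cell growth measured by CellTiter-Glo luminescence after a minimum 48 h, 37 C compound exposure with 20 nM CPT in Tdp1-knockout DT40 cells stably expressing hTDP1, seeded 400/well; qHTS titration format.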
IL1B secr inh = blocks inflammasome-driven IL-1 beta release | 360,000 compounds, 4.7% hits | AID 743279 | THP-1 LPS/ATP IL-1B secretion, AlphaLISA, 16 h; hits give low values | activity change, % at 57.5 µM; in the data active = activity change below about -50%; inconclusive = mostly about -30% to -49%
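THP-1 cells pretreated 1 hr with compounds (up to 57.5 uM final), then stimulated with LPS (250 ng/mL final) plus ATP (1.25 mM final); secreted IL-1B measured by AlphaLISA after 16 hr, decreased signal indicating inhibition.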
TDP1 cell noCPT = qHTS for Inhibitors of human tyrosyl-DNA phosphodiesterase 1 (TDP1): qHTS in cells in absence of CPT. 420,000 compounds, 15% hits. AID 686978, 2013. DT40 Tdp1-/- hTDP1 cells, no CPT, ATP luminescence, 48 h. Potency, µM (highest dose often 46.2 µM), most hits filed as inhibitors; note: nearly all actives have a fitted effect of over 55% in size
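Compound effects on proliferation are scored in DT40 Tdp1-/-;hTDP1 cells in the absence of CPT. ATP levels (CellTiter-Glo luminescence) are recorded after a ≥48 hr, 37 °C incubation.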
Numbers stand for hits; n = inactive; u = inconclusive; x = not tested or not shown; [ ] = remark or other dose. This is a sample that favours compounds with a hit; in the whole collection about 19% have one here. Unless noted, calls come from the whole dose curve; as a rule, active = well fitted curve in the direction sought with a large enough effect; inconclusive = small, poorly fitted or top-dose-only effect, or another doubt; inactive = no such curve, though single readings can be large; an effect the other way counts as inactive or inconclusive.

SMILES	ELG1 repair inh	HT1080 IDH1KD tx	HT1080NT lethal	TDP1 cell CPT	IL1B secr inh	TDP1 cell noCPT
CN(Cc1ccccc1)C(=O)c1cccc(NC(=O)C2CCCN(C(=O)OC(C)(C)C)C2)c1 (stereo unspecified)	25.9µM	n	n	18.4µM	n	16.4µM
COc1ccc(C(=O)Nn2c(SCC(=O)NC3CCCCC3)nc3ccccc3c2=O)cc1	u	n	u	n	u	n
COc1ccc2c(c1)c1c(c(=O)n(-c3ccc(C)cc3)c(=O)n1CC(=O)c1ccc(Cl)cc1)n2C	x	x	x	n	x	u
O=C(CSc1nc(NS(=O)(=O)c2ccccc2)cc(=O)[nH]1)Nc1ccc(Cl)cc1	n	n	n	n	n	n
CCOC(=O)c1c(C)oc2ccc(O)c(CN(C)C)c12	n	n	n	n	n	u
CNC(=S)N/N=C/C1=CCC2CC1C2(C)C (stereo unspecified)	n	n	n	7.3µM	n	u
Cc1ccc(C)c(C(=O)COC(=O)CCN2C(=O)C3C4CCC(C4)C3C2=O)c1 (stereo unspecified)	n	n	n	n	n	n
O=C(Nc1ccc(C2=NCCN2)cc1)c1ccc(C(=O)Nc2ccc(C3=NCCN3)cc2)c(Cl)c1	n	n	n	7.31µM	n	5.17µM
O=C(NNc1ccc([N+](=O)[O-])cn1)Nc1ccc(N=Nc2ccccc2)cc1	x	n	n	u	n	u
C[C@H]1CN([C@@H](C)CO)S(=O)(=O)c2ccc(Br)cc2O[C@H]1CN(C)Cc1ccccc1F	x	n	n	16µM	u	23µM
Cc1oc2cc3oc(=O)c(CCC(=O)NCCCn4ccnc4)c(C)c3cc2c1C	n	n	n	u	-51.6	23.1µM
C/C(=N\NC(=O)c1n[nH]c2c1CCC2)c1cccs1	u	n	n	n	x	n
Cc1ccc2nc(NC(=O)CSc3nc(=O)n(CCN(C)C)c4c3CCCC4)sc2c1	n	n	n	n	n	u
CC1CCN(C(=O)CSc2nc(-c3ccc(F)cc3)cc(C(F)(F)F)n2)CC1	x	x	x	20.6µM	x	u
CCC12CN3CC(C)(CN(C1)C3c1c[nH]c3ccccc13)C2=O (stereo unspecified)	x	x	x	u	x	23µM
Cc1cc(-c2n[nH]c(=S)n2/N=C/c2c[nH]c3ccccc23)n[nH]1	n	n	n	n	n	u
O=[N+]([O-])c1ccc(/C=N/Nc2nc(N3CCCCC3)nc(N3CCCCC3)n2)o1	23.1µM	n	n	u	n	18.4µM
Cc1cc(C(=O)Nc2ccncc2)c2ccccc2n1	23µM	n	n	n	n	n
CCC(=O)NC(=S)Nc1ccc(NC(=O)c2ccc(Br)o2)cc1	u	n	n	n	-54	u
Cc1ccc(NC(=S)N2CCN(S(=O)(=O)c3c(F)cccc3F)CC2)cc1C	u	n	n	n	n	n
CCOC(=O)c1c(C)oc2nc(C)nc(NCCCN3CCN(c4ccccc4OC)CC3)c12	x	x	x	u	x	23µM
CC(C)Cc1nc2cc(NS(=O)(=O)N(C)C)cc(C(=O)N3CCc4ccccc4C3)c2n1C	x	x	x	n[9.04 µM]	x	n
CCN(N=O)c1ccc(/C=C/c2ccnc3ccccc23)cc1	x	x	x	6.3µM	x	6.3µM
COc1cccc(CNC(=O)Cn2c(=O)ccc3cc(S(=O)(=O)N4CCCC4)ccc32)c1	x	x	x	n	x	n
COC(=O)Cc1cc(OC)c(OC)cc1S(=O)(=O)N(C)C	n	n	n	n	n	n
SMILES	ELG1 repair inh	HT1080 IDH1KD tx	HT1080NT lethal	TDP1 cell CPT	IL1B secr inh	TDP1 cell noCPT
COc1cccc(-n2c(SCC(=O)Nc3ccc4c(c3)CCC4)nc3ccccc3c2=O)c1	n	n	n	u	n	9.2µM
CNC(=S)N1CCN(c2nc(-c3ccc(Cl)cc3)cs2)CC1	n	n	n	u	-57	21µM
COc1ccc(NC(=O)Cn2cc(S(=O)(=O)c3ccccc3)c(=O)c3cc(C)ccc32)cc1Cl	x	x	x	n	x	n
CCOCCn1ccc2c(OCC(=O)NCc3ccc(F)cc3)cccc2c1=O	x	x	x	n	x	n
CC(=O)c1c(CC(=O)O)[nH]n(-c2nc3ccccc3s2)c1=O	u	10µM	10µM	u	n	u
CCOC(=O)COc1c(-c2ccc(OC)cc2)oc2ccccc2c1=O	u	n	n	u	n	u
CC(=O)N1CCN(C(=O)c2cccc(S(=O)(=O)N3CCOCC3)c2)CC1	u	n	n	n	n	n
CCOC(=O)c1cc(-c2ccc(F)cc2)n(CCC(=O)NC2CCN(Cc3ccccc3)CC2)c1C	u	u	u	16µM	u	15µM
COc1cccc(-c2nc(SCc3cc(=O)c4ccc(C)c(C)c4[nH]3)n[nH]2)c1	x	x	x	u	x	8.2µM
COc1ccccc1N1CCN(c2ncnc3nc[nH]c23)CC1	u	n	n	u	n	u

Source: PubChem
